Results filed as inconclusive are left out. The source made the active and inactive calls. Unless noted, the call rests on the fitted dose curve.
Assay: qHTS assay to identify small molecule agonists of the NFkB signaling pathway (AID 1159509; active means well fitted curve in the direction sought with a large enough effect in the signal ratio in the repeat runs, not every such curve was filed as active; the % refers to the signal ratio)
Conditions: NFkB-bla ME-180 cells, beta-lactamase FRET ratio, 5 h; series mostly up to 61 µM
Procedure, shortened: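 Pathway activation was measured in ME-180 cells stably expressing beta-lactamase under NF-kB response element control. Substrate cleavage was read as the 460/530 nm emission shift after 5 hr compound incubation.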

| Compound | outcome |
| --- | --- |
| c1ccc(Oc2ccccc2)cc1 | inactive |
| O=c1[nH]cnc2[nH]ncc12 | inactive |
| CCNc1ccccc1 | inactive |
| O=C1C(c2[nH]c3ccccc3c2O)=Nc2ccccc21 | inactive |
| CCCCOC(=O)c1ccc(N)cc1 | inactive |
| CCCOC(=O)c1ccccc1 | inactive |
| COC(=O)CCCC(=O)OC | inactive |
| CC(O)CC(C)(C)O (stereo unspecified) | inactive |
| CN(C)CCOC(=O)COc1ccc(Cl)cc1 | inactive |
| CN/C(=C\[N+](=O)[O-])NCCSCc1csc(CN(C)C)n1 | inactive |
| CC(=O)CC(C)(C)O | inactive |
| CC(C)=CCl | inactive |
| O=S(=O)(O)c1ccccc1 | inactive |
| COC(=O)c1cccnc1 | inactive |
| COc1ccc(OC)cc1 | inactive |
| O=C(O)c1ccc(C(=O)O)c(C(=O)O)c1 | inactive |
| CC(=O)c1ccc(O)cc1 | inactive |
| CCOC(=O)c1ccc(N)cc1 | inactive |
| COc1cc(OC)c(C(=O)CCCN2CCCC2)c(OC)c1 | inactive |

| Compound | outcome |
| --- | --- |
| CC(C)c1cccc(C(C)C)c1 | inactive |
| NCCNCCN | inactive |
| Cc1ccc(C(C)C)c(O)c1 | inactive |
| Cc1ccc([N+](=O)[O-])cc1S(=O)(=O)O | inactive |
| Cc1ccc2ncccc2c1 | inactive |
| CC(C)CC(=O)CC(C)CC(C)C (stereo unspecified) | inactive |
| OC1C(O)C(O)C(O)C(O)C1O (stereo unspecified) | inactive |
| O=C1CCCC1 | inactive |
| CCCCCCCC=O | inactive |
| CC(C)(C#N)c1cc(Cn2cncn2)cc(C(C)(C)C#N)c1 | inactive |
| CC(=O)OCc1ccco1 | inactive |
| CCCCCCCCCCCCCCCCO | inactive |
| Cc1ccc(S(=O)(=O)N=C=O)cc1 | inactive |
| O=S(=O)(O)c1ccc(N=Nc2c(O)ccc3cc(S(=O)(=O)O)ccc23)cc1 | inactive |
| CCc1ccccc1CC | inactive |
| Nc1nc(N)nc(-c2ccccc2)n1 | inactive |
| COc1ccc([N+](=O)[O-])cc1N | inactive |
| CC(C)CCCCCCCOC(=O)CCCCC(=O)OCCCCCCCC(C)C | inactive |
| CC1(C)CC(N)CC(C)(CN)C1 (stereo unspecified) | inactive |

Assay: qHTS assay to identify small molecule agonists of the NFkB signaling pathway - cell viability counter screen (AID 1159515); further: nearly all actives have a fitted effect of over 55% in size
Conditions: NFkB-bla ME-180 viability, CellTiter-Glo luminescence, 5 h; series mostly up to 61 µM
Procedure, shortened: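 Plate 2,000 NFkB-bla ME-180 cells/well; incubate overnight. Add compounds, 5 hr at 37 C. Add FRET substrate, 1.5 hr RT. Add CellTiter-Glo, 30 min RT; read luminescence.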

| Compound | outcome |
| --- | --- |
| c1ccc(Oc2ccccc2)cc1 | inactive |
| O=c1[nH]cnc2[nH]ncc12 | inactive |
| CCNc1ccccc1 | inactive |
| O=C1C(c2[nH]c3ccccc3c2O)=Nc2ccccc21 | inactive |
| CCCCOC(=O)c1ccc(N)cc1 | inactive |
| CCCOC(=O)c1ccccc1 | inactive |
| COC(=O)CCCC(=O)OC | inactive |
| CC(O)CC(C)(C)O (stereo unspecified) | inactive |
| CN(C)CCOC(=O)COc1ccc(Cl)cc1 | inactive |
| CN/C(=C\[N+](=O)[O-])NCCSCc1csc(CN(C)C)n1 | inactive |
| CC(=O)CC(C)(C)O | inactive |
| CC(C)=CCl | inactive |
| O=S(=O)(O)c1ccccc1 | inactive |
| COC(=O)c1cccnc1 | inactive |
| COc1ccc(OC)cc1 | inactive |
| O=C(O)c1ccc(C(=O)O)c(C(=O)O)c1 | inactive |
| CC(=O)c1ccc(O)cc1 | inactive |
| CCOC(=O)c1ccc(N)cc1 | inactive |
| COc1cc(OC)c(C(=O)CCCN2CCCC2)c(OC)c1 | inactive |

| Compound | outcome |
| --- | --- |
| CC(C)c1cccc(C(C)C)c1 | inactive |
| NCCNCCN | inactive |
| Cc1ccc(C(C)C)c(O)c1 | inactive |
| Cc1ccc([N+](=O)[O-])cc1S(=O)(=O)O | inactive |
| Cc1ccc2ncccc2c1 | inactive |
| CC(C)CC(=O)CC(C)CC(C)C (stereo unspecified) | inactive |
| OC1C(O)C(O)C(O)C(O)C1O (stereo unspecified) | inactive |
| O=C1CCCC1 | inactive |
| CCCCCCCC=O | inactive |
| CC(C)(C#N)c1cc(Cn2cncn2)cc(C(C)(C)C#N)c1 | inactive |
| CC(=O)OCc1ccco1 | inactive |
| CCCCCCCCCCCCCCCCO | inactive |
| Cc1ccc(S(=O)(=O)N=C=O)cc1 | inactive |
| O=S(=O)(O)c1ccc(N=Nc2c(O)ccc3cc(S(=O)(=O)O)ccc23)cc1 | inactive |
| CCc1ccccc1CC | inactive |
| Nc1nc(N)nc(-c2ccccc2)n1 | inactive |
| COc1ccc([N+](=O)[O-])cc1N | inactive |
| CC(C)CCCCCCCOC(=O)CCCCC(=O)OCCCCCCCC(C)C | inactive |
| CC1(C)CC(N)CC(C)(CN)C1 (stereo unspecified) | inactive |

Source: PubChem BioAssay (Tox21)
